Source: PubChem BioAssay
MLLE-PAM2 inh: inhibitors of PABP1 MLLE–PAM2 peptide binding, primary screen, biochemical, fluorescence polarization, FITC-PAM2, GST-MLLE | inhibition, % at 20 µM | Polyadenylate-binding protein 1 (Homo sapiens), P11940 | hit rate 0.36% among 360,000; in the data active = inhibition above about 35%, passing the limit was not always enough
PABP FP inh: PABP poly(A) RNA binding inhibitors, primary screen, biochemical, fluorescence polarization, uHTS; Polyadenylate-binding protein 1 (Homo sapiens), P11940; calls only at 35 µM; hit rate 1% among 290,000; AID 2014, 2009;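 note: calls also rest on retests at 20 µM and on dose response follow-up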
eIF4H FP inh: human eIF4H binding inhibitors, primary screen, translation initiation inhibitor project, biochemical, uHTS, fluorescence polarization. eIF4H fluorescence polarization binding assay. inhibition, % at 35 µM. hit rate 0.94% among 290,000;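 note: calls also rest on retests at 20 µM and on dose response follow-up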
EBV gp42 block: Epstein-Barr virus gp42 inhibitors, primary screen, biochemical, uHTS, fluorescence polarization; Glycoprotein 42 (Epstein-Barr virus (strain AG876)), Q1HVG2; Fluorescence polarization binding assay, mP read-out; inhibition, % (tested at 21.74 µM); hit rate 0.42% among 220,000; AID 1085, 2008; in the data active = inhibition above about 50%
MEX-5 binding: MEX-5 zinc finger RNA-binding disruptors – biochemical, C. elegans, fluorescence polarization, MLPCN library, primary screen; MEX-5/FITC-TCR2 RNA binding; hits give low values; activity score (negative = inhibition of binding), % at 10 µM; Zinc finger protein mex-5 (Caenorhabditis elegans), Q9XUB2; hit rate 0.38% among 300,000;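 active = inhibition past about -25% in most replicates, and total fluorescence under double the plate's negative control median, limit read from the data; inconclusive = replicates evenly split on the limit, or fluorescence at least double controls; inactive = too little inhibition in most replicates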
Target sequence (Q9XUB2 whole entry, looked up): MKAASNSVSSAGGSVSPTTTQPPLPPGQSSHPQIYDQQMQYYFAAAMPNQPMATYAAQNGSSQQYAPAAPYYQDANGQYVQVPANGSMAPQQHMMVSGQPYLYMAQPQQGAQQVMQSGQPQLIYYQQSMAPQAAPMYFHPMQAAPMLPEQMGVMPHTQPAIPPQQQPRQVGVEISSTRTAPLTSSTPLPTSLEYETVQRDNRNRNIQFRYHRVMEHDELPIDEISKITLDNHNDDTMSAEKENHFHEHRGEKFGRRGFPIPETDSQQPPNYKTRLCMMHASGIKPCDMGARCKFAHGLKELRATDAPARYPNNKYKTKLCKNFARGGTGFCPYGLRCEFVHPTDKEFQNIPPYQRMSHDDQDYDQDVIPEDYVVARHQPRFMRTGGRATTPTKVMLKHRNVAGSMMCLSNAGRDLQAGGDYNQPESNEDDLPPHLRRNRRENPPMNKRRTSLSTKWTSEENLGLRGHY
Numbers stand for hits; n = inactive; u = inconclusive; x = no result shown; + = active, no number; ! = not confirmed by another sample. The list is not random: actives were taken first. Their share in the collection is about 1.8%. Unless noted, the rule behind the calls is not given here.

SMILES | MLLE-PAM2 inh | PABP FP inh | eIF4H FP inh | EBV gp42 block | MEX-5 binding
COc1ccc(C=C2SC(=O)NC2=O)cc1OC | n | x | x | x | x
COCc1cc(C)nc(SCC(=O)Oc2ccc(Cl)cc2)c1C#N | n | + | + | n | n
CC(C)(C)Nc1ncnc2c1cnn2-c1ccccc1 | n | n | n | x | n
O=C(CCN1C(=O)C2CC=C(Cl)CC2C1=O)N1CCCCC1 (stereo not drawn) | n | n | n | n | -41
CN1Cc2c(N)cccc2C(c2ccccc2)C1 (stereo not drawn) | 80! | n | u | n | n
Cc1cccc(N(C)S(=O)(=O)c2nnc(NC(=O)c3ccco3)s2)c1 | n | n | n | x | -33
COc1cccc(NC(=O)C(c2ccccc2)N2CCCCC2)c1 (stereo not drawn) | n | + | 8.5 | n | n
CCOc1ccc(/C=C2/Sc3ccc(C(=O)N4CCOCC4)cc3N(C)C2=O)cc1OC | n | n | n | x | n
CC1CC(O)C2C3(C)CCCC2(COC3=O)C12CCC1(CCOC1=O)O2 (stereo not drawn) | n | x | x | x | x
N#Cc1cccn1-c1nccs1 | n | n | n | n | n
CC(=O)Nc1ccc(-c2ccnc3c2CC(C)(C(=O)Nc2ccc(Cl)cc2)O3)cc1 (stereo not drawn) | n | x | x | x | x
Clc1cccc(-c2nc3c4ccccc4ccn3c2CC2CCCCC2)c1 | n | x | x | x | x
Cc1cccc2cc(C3CC(c4ccco4)=NN3C(=O)CCC(=O)O)c(Cl)nc12 (stereo not drawn) | n | n | 56 | n | n
COc1cccc(C(O)c2nc(-c3ccc(F)c(Cl)c3)cs2)c1 (stereo not drawn) | n | x | x | x | x
COc1ccc(NC(=S)NCc2ccc(S(N)(=O)=O)cc2)c(OC)c1 | n | n | + | n | n
CCOc1cccc(-c2ccc3nncn3c2)c1 | n | x | x | x | x
O=S1(=O)CC(N2CCN(CCO)CC2)CN1Cc1ccccc1 (stereo not drawn) | n | x | x | x | x
CSc1nc(N)cc(=O)[nH]1 | n | + | n | n | n
O=C(N/N=C\C=C\c1ccc([N+](=O)[O-])o1)c1cccs1 | n | + | 100 | x | n
O=C(Nc1cccc(NC(=O)c2cccc([N+](=O)[O-])c2)n1)c1cccc([N+](=O)[O-])c1 | n | n | n | x | n
O=c1n(Cc2ccccc2)c(O)c2n1Cc1ccccc1N=C2c1ccccc1 | n | x | x | x | x
CCN(CC)CC(C)(C)C(=O)/C=C/c1ccc(/C=C/C(=O)C(C)(C)CN(CC)CC)cc1 | n | x | x | x | x
N=c1c(S(=O)(=O)c2ccc(Cl)cc2)cc2c(=O)n3ccccc3nc2n1C1CCCC1 | n | n | n | x | -35.2
CCN(CC)CC(=O)Nc1cccc2c1C(=O)c1ccccc1C2=O | n | n | n | n | n
Cc1cccc(C)c1NC(=O)/C(C#N)=C/c1ccsc1 | n | n | n | n | n
SMILES | MLLE-PAM2 inh | PABP FP inh | eIF4H FP inh | EBV gp42 block | MEX-5 binding
Cc1noc(C)c1CSCC(=O)OCC(=O)Nc1sccc1C#N | n | + | 58.4 | n | n
Cc1ccccc1C(NC(=O)C1CCN(Cc2ccc(Oc3ccccc3)cc2)CC1)c1ccsc1 (stereo not drawn) | n | x | x | x | x
COc1ccccc1OCC(=O)Sc1ccc(C)cc1 | 36.4 | n | n | n | n
Cc1ccc2ncccc2c1NC(=S)NC(=O)c1ccccc1 | 42 | n | n | n | n
Cn1nc(C(C)(C)C)cc1C(=O)N1CCCCC1c1cc(C(=O)Nc2ccccc2Cl)no1 (stereo not drawn) | n | x | x | x | x
COC(=O)CC1OCC=C2CN3CCC45C6=CC(=O)C(=O)C([N+](=O)[O-])=C6NC4C1C2CC35 (stereo not drawn) | n | x | x | x | x
O=C(NCCN1CCCC(O)C1)c1cc(COc2cccc(C(F)(F)F)c2)on1 (stereo not drawn) | n | x | x | x | x
NC(Cc1ccc(F)cc1)c1csc(Nc2ccc(C(=O)c3ccccc3)cc2)n1 (stereo not drawn) | n | x | x | x | x
N#Cc1cnn2c(-c3ccccc3)ccnc12 | n | n | n | n | n
Cc1nc(-c2ccccc2)sc1-c1ccn[nH]1 | n | + | u | n | n
